Experimental data reported in PubChem BioAssay (Tox21).
Results filed as inconclusive are left out. Unmarked numbers belong to inactive results. Active and inactive are the calls of the source. Calls follow the shape of the dose curve; as a rule, active = well fitted curve in the direction sought with a large enough effect in the repeat runs; inconclusive = weak or mixed curves; inactive = no such curve, though single readings can be large; an effect the other way counts as inactive or inconclusive.
% is scaled to controls: 0 for no effect and ±100 for the full control effect.

Assay: qHTS assay to identify small molecule antagonists of the retinoid acid receptor (RAR) signaling pathway - cell viability counter screen (AID 1159551); also: nearly all actives have a fitted effect of over 35% in size
Conditions: C3RL4 cells viability, ATP luminescence (CellTiter-Glo), 6 h; series mostly up to 92.4 µM; activity change, negative = cytotoxicity: at the top concentration
Outline: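 Retinol-stimulated (1 uM final) C3RL4 cells, compound 6 h, 37 C; readout CellTiter-Glo luminescence (ATP) after 30 min RT incubation.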
In the case of `O=C1CCCCC1Cl` (stereo not given), the “activity change, negative = cytotoxicity” value is reported as 1.23%.
In the case of `ClCCN1CCCC1`, the “activity change, negative = cytotoxicity” value is reported as 1.03% [at 42.5 µM].
With `COC(=O)c1ccccc1CS(=O)(=O)NC(=O)Nc1nc(OC)cc(OC)n1` the “activity change, negative = cytotoxicity” value was 0.369%.
In the case of `COC1=CC(=O)O[C@@H](/C=C/c2ccccc2)C1`, the “activity change, negative = cytotoxicity” value is reported as 1.23%.
For `Cc1cc(OC(=O)N(C)C)nn1C(=O)N(C)C`, the “activity change, negative = cytotoxicity” value was 3.3%.
In the case of `O=C(Cl)c1ccccc1`, the “activity change, negative = cytotoxicity” value is reported as 2.41%.
For `CCN[C@@H](C)Cc1cccc(C(F)(F)F)c1`, the “activity change, negative = cytotoxicity” value was 0.0235% [at 42.5 µM].
For `CCNP(=S)(OC)O/C(C)=C/C(=O)OC(C)C` (stereo not given), the “activity change, negative = cytotoxicity” value was 0.392%.
For `C=CCCC#N`, the “activity change, negative = cytotoxicity” value was -3.34%.
With `O=[N+]([O-])c1cccc(CCl)c1` the “activity change, negative = cytotoxicity” value was 1.78%.
In the case of `COc1cccc(C=O)c1`, the “activity change, negative = cytotoxicity” value is reported as -1.32%.
For `COc1ccccc1OC`, the “activity change, negative = cytotoxicity” value was 0.969%.
In the case of `CCCCCCCCBr`, the “activity change, negative = cytotoxicity” value is reported as -0.472%.
With `C1CN2CCC1CC2` the “activity change, negative = cytotoxicity” value was 0.396% [at 42.5 µM].
For `ClCCCCCCCl`, the “activity change, negative = cytotoxicity” value was -0.0562%.
In the case of `C=CCN1CC[C@]23CCCC[C@H]2[C@H]1Cc1ccc(O)cc13`, the “activity change, negative = cytotoxicity” value is reported as -0.748% [at 42.5 µM].
For `NC(=O)CS(=O)C(c1ccccc1)c1ccccc1` (stereo not given), the “activity change, negative = cytotoxicity” value was 1% [at 42.5 µM].
With `CC(C)(C)NC[C@H](O)c1ccc(O)cc1Cl` the “activity change, negative = cytotoxicity” value was -0.602% [at 42.5 µM].
For `CC(C)(C1CCC(O)CC1)C1CCC(O)CC1` (stereo not given), the “activity change, negative = cytotoxicity” value was -0.251%.
In the case of `CCCCOC(C)=O`, the “activity change, negative = cytotoxicity” value is reported as -0.246%.
In the case of `O=C(NC(O)C(Cl)(Cl)Cl)NC(O)C(Cl)(Cl)Cl` (stereo not given), the “activity change, negative = cytotoxicity” value is reported as 1.71% [at 42.5 µM].
In the case of `O=CCCl`, the “activity change, negative = cytotoxicity” value is reported as 1.62%.
In the case of `C=CCc1cc(OC)c2c(c1)OCO2`, the “activity change, negative = cytotoxicity” value is reported as 2.16%.
With `O=c1[nH]c2ccccc2n1C1CCNCC1` the “activity change, negative = cytotoxicity” value was 1.71% [at 42.5 µM].
For `CNC(=O)NC(O)C(Cl)(Cl)Cl` (stereo not given), the “activity change, negative = cytotoxicity” value was -0.18% [at 42.5 µM].
With `CCOP(=S)(OCC)SCCl` the “activity change, negative = cytotoxicity” value was 2.6%.
In the case of `O=C(Cl)C(Cl)(Cl)Cl`, the “activity change, negative = cytotoxicity” value is reported as 1.48%.
For `COc1cccc([C@@]2(O)CCCC[C@@H]2CN(C)C)c1`, the “activity change, negative = cytotoxicity” value was -0.547% [at 42.5 µM].
For `NC1(c2ccccc2)CCCCC1`, the “activity change, negative = cytotoxicity” value was -1.53%.
In the case of `Cc1cccc2sc3nncn3c12`, the “activity change, negative = cytotoxicity” value is reported as 1.12%.
With `CCc1cc(OC)c(C[C@H](C)N)cc1OC` the “activity change, negative = cytotoxicity” value was -3.84%.
In the case of `CCOC(=O)c1ncn2c1CN(C)C(=O)c1c(I)cccc1-2`, the “activity change, negative = cytotoxicity” value is reported as -0.265% [at 42.5 µM].
With `BrCc1ccc(Br)cc1` the “activity change, negative = cytotoxicity” value was 0.351%.
With `Clc1ccc(C(Cl)(Cl)Cl)cn1` the “activity change, negative = cytotoxicity” value was -2.68%.
With `CCNc1nc(Cl)nc(NC(C)(C)C)n1` the “activity change, negative = cytotoxicity” value was 3.88%.

Assay: qHTS assay to identify small molecule antagonists of the retinoic acid receptor (RAR) signaling pathway (AID 1159552; also: nearly all actives have a fitted effect of over 50% in size)
Conditions: C3RL4 RARE luciferase reporter, retinol-stimulated, 6 h; series mostly up to 92.4 µM; activity, negative = inhibition: at the top concentration
Outline: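 RARE-luc C3RL4 cells; cpds + 1 uM (final) retinol, 6 hr, 37 C/5% CO2; luciferase reagent, 30 min RT, luminescence readout. Inhibitors of retinol-driven signal scored.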
With `O=C1CCCCC1Cl` (stereo not given) the “activity, negative = inhibition” value was 20.6%.
For `ClCCN1CCCC1`, the “activity, negative = inhibition” value was 2.24% [at 42.5 µM].
In the case of `COC(=O)c1ccccc1CS(=O)(=O)NC(=O)Nc1nc(OC)cc(OC)n1`, the “activity, negative = inhibition” value is reported as 23.6%.
In the case of `COC1=CC(=O)O[C@@H](/C=C/c2ccccc2)C1`, the “activity, negative = inhibition” value is reported as 171%.
For `Cc1cc(OC(=O)N(C)C)nn1C(=O)N(C)C`, the “activity, negative = inhibition” value was 4.1%.
For `O=C(Cl)c1ccccc1`, the “activity, negative = inhibition” value was 42%.
For `CCN[C@@H](C)Cc1cccc(C(F)(F)F)c1`, the “activity, negative = inhibition” value was -14.5% [at 42.5 µM].
In the case of `CCNP(=S)(OC)O/C(C)=C/C(=O)OC(C)C` (stereo not given), the “activity, negative = inhibition” value is reported as 34.8%.
With `C=CCCC#N` the “activity, negative = inhibition” value was 63.2%.
In the case of `O=[N+]([O-])c1cccc(CCl)c1`, the “activity, negative = inhibition” value is reported as 0.188%.
In the case of `COc1cccc(C=O)c1`, the “activity, negative = inhibition” value is reported as 1.73%.
With `COc1ccccc1OC` the “activity, negative = inhibition” value was -4.03%.
With `CCCCCCCCBr` the “activity, negative = inhibition” value was 3.87%.
In the case of `C1CN2CCC1CC2`, the “activity, negative = inhibition” value is reported as 3.13% [at 42.5 µM].
With `ClCCCCCCCl` the “activity, negative = inhibition” value was -0.239%.
In the case of `C=CCN1CC[C@]23CCCC[C@H]2[C@H]1Cc1ccc(O)cc13`, the “activity, negative = inhibition” value is reported as -4.41% [at 42.5 µM].
With `NC(=O)CS(=O)C(c1ccccc1)c1ccccc1` (stereo not given) the “activity, negative = inhibition” value was 5.28% [at 42.5 µM].
For `CC(C)(C)NC[C@H](O)c1ccc(O)cc1Cl`, the “activity, negative = inhibition” value was -3.82% [at 42.5 µM].
With `CC(C)(C1CCC(O)CC1)C1CCC(O)CC1` (stereo not given) the “activity, negative = inhibition” value was -4.88%.
In the case of `CCCCOC(C)=O`, the “activity, negative = inhibition” value is reported as -0.389%.
With `O=C(NC(O)C(Cl)(Cl)Cl)NC(O)C(Cl)(Cl)Cl` (stereo not given) the “activity, negative = inhibition” value was 0.627% [at 42.5 µM].
For `O=CCCl`, the “activity, negative = inhibition” value was 3.4%.
In the case of `C=CCc1cc(OC)c2c(c1)OCO2`, the “activity, negative = inhibition” value is reported as -4.44%.
With `O=c1[nH]c2ccccc2n1C1CCNCC1` the “activity, negative = inhibition” value was -11.9% [at 42.5 µM].
For `CNC(=O)NC(O)C(Cl)(Cl)Cl` (stereo not given), the “activity, negative = inhibition” value was 18.6% [at 42.5 µM].
For `CCOP(=S)(OCC)SCCl`, the “activity, negative = inhibition” value was -5.21%.
With `O=C(Cl)C(Cl)(Cl)Cl` the “activity, negative = inhibition” value was -20.4%.
For `COc1cccc([C@@]2(O)CCCC[C@@H]2CN(C)C)c1`, the “activity, negative = inhibition” value was -7.69% [at 42.5 µM].
In the case of `NC1(c2ccccc2)CCCCC1`, the “activity, negative = inhibition” value is reported as -15.8%.
In the case of `Cc1cccc2sc3nncn3c12`, the “activity, negative = inhibition” value is reported as -14.3%.
For `CCc1cc(OC)c(C[C@H](C)N)cc1OC`, the “activity, negative = inhibition” value was -14.3%.
For `CCOC(=O)c1ncn2c1CN(C)C(=O)c1c(I)cccc1-2`, the “activity, negative = inhibition” value was 3.15% [at 42.5 µM].
In the case of `BrCc1ccc(Br)cc1`, the “activity, negative = inhibition” value is reported as -9.05%.
With `Clc1ccc(C(Cl)(Cl)Cl)cn1` the “activity, negative = inhibition” value was 5.84%.
With `CCNc1nc(Cl)nc(NC(C)(C)C)n1` the “activity, negative = inhibition” value was -11%.

Assay: qHTS assay to identify small molecule agonists of the retinoic acid receptor (RAR) signaling pathway (AID 1159553); also: potency is read from the fitted curve at half-maximal effect
Conditions: C3RL4 RARE luciferase reporter, agonist, 6 h; series mostly up to 73.3 µM; activation: at the top concentration
Outline: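 Reporter readout comes from luciferase under RARE control in C3RL4 cells; compound exposure lasts 6 hr at 37 C in 5% CO2, and luminescence is recorded following a 30 min room-temperature incubation with reagent.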
With `O=C1CCCCC1Cl` (stereo not given) the “activation” value was 0.327% [at 94.8 µM].
With `ClCCN1CCCC1` the “activation” value was 0.86%.
For `COC(=O)c1ccccc1CS(=O)(=O)NC(=O)Nc1nc(OC)cc(OC)n1`, the “activation” value was -0.0634%.
In the case of `COC1=CC(=O)O[C@@H](/C=C/c2ccccc2)C1`, the Potency is reported as 24.7 µM (active).
In the case of `Cc1cc(OC(=O)N(C)C)nn1C(=O)N(C)C`, the “activation” value is reported as -1.17%.
For `O=C(Cl)c1ccccc1`, the “activation” value was -1.79% [at 94.8 µM].
With `CCN[C@@H](C)Cc1cccc(C(F)(F)F)c1` the “activation” value was -1.06%.
For `CCNP(=S)(OC)O/C(C)=C/C(=O)OC(C)C` (stereo not given), the “activation” value was 2.88%.
With `C=CCCC#N` the “activation” value was 0.966%.
For `O=[N+]([O-])c1cccc(CCl)c1`, the “activation” value was -0.671% [at 94.8 µM].
With `COc1cccc(C=O)c1` the “activation” value was -0.371%.
With `COc1ccccc1OC` the “activation” value was 0.335%.
In the case of `CCCCCCCCBr`, the “activation” value is reported as 0.368%.
For `C1CN2CCC1CC2`, the “activation” value was -0.227%.
For `ClCCCCCCCl`, the “activation” value was 0.0276%.
With `C=CCN1CC[C@]23CCCC[C@H]2[C@H]1Cc1ccc(O)cc13` the “activation” value was -5.44%.
In the case of `NC(=O)CS(=O)C(c1ccccc1)c1ccccc1` (stereo not given), the “activation” value is reported as 0.0569%.
With `CC(C)(C)NC[C@H](O)c1ccc(O)cc1Cl` the “activation” value was 0.306%.
With `CC(C)(C1CCC(O)CC1)C1CCC(O)CC1` (stereo not given) the “activation” value was -0.538%.
With `CCCCOC(C)=O` the “activation” value was 0.124% [at 94.8 µM].
For `O=C(NC(O)C(Cl)(Cl)Cl)NC(O)C(Cl)(Cl)Cl` (stereo not given), the “activation” value was 2.09%.
With `O=CCCl` the “activation” value was 2.43%.
For `C=CCc1cc(OC)c2c(c1)OCO2`, the “activation” value was 0.57% [at 94.8 µM].
With `O=c1[nH]c2ccccc2n1C1CCNCC1` the “activation” value was -5.64%.
With `CNC(=O)NC(O)C(Cl)(Cl)Cl` (stereo not given) the “activation” value was 1.07%.
With `CCOP(=S)(OCC)SCCl` the “activation” value was 2.63%.
For `O=C(Cl)C(Cl)(Cl)Cl`, the “activation” value was -0.0474% [at 94.8 µM].
With `COc1cccc([C@@]2(O)CCCC[C@@H]2CN(C)C)c1` the “activation” value was 0.449%.
For `NC1(c2ccccc2)CCCCC1`, the “activation” value was -9.06%.
For `Cc1cccc2sc3nncn3c12`, the “activation” value was -1.69%.
With `CCc1cc(OC)c(C[C@H](C)N)cc1OC` the “activation” value was -8.72% [at 94.8 µM].
In the case of `CCOC(=O)c1ncn2c1CN(C)C(=O)c1c(I)cccc1-2`, the “activation” value is reported as 0.0087%.
For `BrCc1ccc(Br)cc1`, the “activation” value was -2.47%.
In the case of `Clc1ccc(C(Cl)(Cl)Cl)cn1`, the “activation” value is reported as -0.0028%.
For `CCNc1nc(Cl)nc(NC(C)(C)C)n1`, the “activation” value was -1.73%.
